Records with an inconclusive call do not appear. Calls of active or inactive are those of the source.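 The calls were made as follows, unless noted: active = cell viability at or below a set limit in both duplicate runs, the limit being the all-compound median minus 4 SD (cut at about 23% in these data, passing the limit was not always enough); inconclusive = no clear call, values can overlap the other calls; inactive = the rest.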
test: growth suppression of beta-catenin knockout HCT116, pilot screen, human colon tumor cells (AID 823); settings: CellTiter-Glo, 60 h, at 10 µM, active compounds read low;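 also: 0% = wells killed by 20 µM Hyamine and 100% = untreated DMSO cell wells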

SMILES	viability
CCOC(=O)c1sc(N)nc1-c1ccccc1	101% (inactive)
O=C(Nn1nnnc1Nc1ccccc1)C12CC3CC(CC(C3)C1)C2	85.2% (inactive)
CCCn1c(CN2CCCCC2CC)nc2c1c(=O)n(C)c(=O)n2C (stereo not given)	93.9% (inactive)
CC(=O)c1cccc(NC(=O)C2CCCN2S(=O)(=O)c2cccc3cccnc23)c1 (stereo not given)	74.4% (inactive)
CCCC(=O)Nc1ccc(N2CCCCC2)cc1	87.2% (inactive)
Cc1nc(-c2ccc3c(c2)OCO3)cs1	102% (inactive)
Cc1cccc(OCCSc2cc(C)nc(N)n2)c1	89.1% (inactive)
O=C(O)CC(Cn1cnnn1)c1ccccc1 (stereo not given)	103% (inactive)
COc1ccc(C2C(C(=O)NCCN(C)C)c3ccccc3C(=O)N2C)cc1OC (stereo not given)	100% (inactive)
Cc1cc(C)n2nc(SCC(=O)Nc3ccc(F)cc3)nc2n1	111% (inactive)
COc1ccc2c(c1)CC(C1(O)C(=O)N(C)c3ccccc31)C2=O (stereo not given)	94% (inactive)
CCOc1cccc(C(=O)Nc2nnc(-c3ccco3)s2)c1	103% (inactive)
Cc1ccc(Cn2nnc3c(=O)n(CC(=O)c4ccccc4)cnc32)cc1	96.7% (inactive)
Cc1ccc(C(c2sc3ncnn3c2O)N2CCCCC2)cc1 (stereo not given)	92.9% (inactive)
Cn1cnnc1SCC(=O)c1ccc2c(c1)CCCC2	105% (inactive)
CCOC(=O)C1C(=O)NC(SC)=C(C#N)C1c1ccccc1F (stereo not given)	90.8% (inactive)
CCOC(=O)c1ccc(Nc2ccc(-c3ccc(OC)c(OC)c3)nn2)cc1	80.8% (inactive)
CCOC(=O)c1ccc2c(c1)NC(=O)C(N1CCN(c3ccc(OC)cc3)CC1)S2 (stereo not given)	74.6% (inactive)
Nc1ccc2nc(-c3ccc(Cl)cc3)[nH]c2c1	73.4% (inactive)
CCOC(=O)c1c(N=CN(C)C)c(C#N)n2c1CCC2	101% (inactive)

SMILES	viability
Cc1ccc(C(=O)Nc2ccc(S(=O)(=O)N3CCN(C)CC3)cc2)o1	104% (inactive)
CC(=O)c1cccc(NC(=O)c2cc3ccccn3n2)c1	99% (inactive)
Cc1cc(Nc2ccc(F)cc2C)n2nc(C)nc2n1	101% (inactive)
CCSC1=C(C#N)C(c2ccccc2C)CC(=O)N1 (stereo not given)	92.5% (inactive)
CCOc1ccc(NC(=O)Nc2ccc3c(c2)N(C)C(=O)CS3)cc1	98.9% (inactive)
CCN(CC)C(=O)C1CCCN(C/C=C/c2ccccc2)C1 (stereo not given)	84.9% (inactive)
N#CCCCSc1nnc(-c2ccc(Cl)cc2)n1-c1ccccc1	83% (inactive)
CCCC(=O)NCCc1cc2ccc(C)c(C)c2[nH]c1=O	103% (inactive)
Cc1ccc(-c2ccc(CCC(=O)O)n2C(C)C)cc1	94.7% (inactive)
COc1ccc(S(=O)(=O)N2Cc3ccccc3CC2C(=O)O)cc1OC (stereo not given)	104% (inactive)
Cc1ccc(-c2csc(N3CCC(C(N)=O)(N4CCCCC4)CC3)n2)cc1	75.5% (inactive)
Clc1ccc(NCn2cncn2)nc1	96.5% (inactive)
O=C(CN1CCCCC1)Nc1nnc(-c2ccccc2)s1	95.2% (inactive)
CCOC(=O)N1CCN(CC(=O)c2ccc3c(c2)CCN3C(C)=O)CC1	100% (inactive)
CN(C)S(=O)(=O)c1ccc(C(=O)Nc2ccc(Cl)cc2)cc1	77.5% (inactive)
CCOc1ccc(N(CC(=O)Nc2ccc3c(c2)OCCO3)S(=O)(=O)c2c(C)noc2C)cc1	81.6% (inactive)
CCOC(=O)c1c(C2CCN(C(=O)OCC)CC2)nc2ccccn12	95.4% (inactive)
Nc1nc2c(c3c1c(=O)oc1ccccc13)CCCCC2	94.9% (inactive)
O=C1CN(C(=O)c2ccc(Br)o2)C(c2ccccc2)c2cc(F)ccc2N1 (stereo not given)	84.9% (inactive)
Cc1cc(=O)c2c(C)nn(-c3ccccc3)c2[nH]1	96.7% (inactive)

test: growth suppression of PTEN-deleted HCT116, pilot screen, cell-based, HCT116 clonal line, CellTiter-Glo (AID 824;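 active = viability at or below 27.92% in each of two runs, the all-compound median minus 4 SD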;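 also: 0% = 20 µM Hyamine control and 100% = vehicle cell control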); settings: 60 h, at 10 µM, active compounds read low

SMILES	viability
CCOC(=O)c1sc(N)nc1-c1ccccc1	94.5% (inactive)
O=C(Nn1nnnc1Nc1ccccc1)C12CC3CC(CC(C3)C1)C2	86.5% (inactive)
CCCn1c(CN2CCCCC2CC)nc2c1c(=O)n(C)c(=O)n2C (stereo not given)	90.4% (inactive)
CC(=O)c1cccc(NC(=O)C2CCCN2S(=O)(=O)c2cccc3cccnc23)c1 (stereo not given)	82.7% (inactive)
CCCC(=O)Nc1ccc(N2CCCCC2)cc1	94.4% (inactive)
Cc1nc(-c2ccc3c(c2)OCO3)cs1	101% (inactive)
Cc1cccc(OCCSc2cc(C)nc(N)n2)c1	79.1% (inactive)
O=C(O)CC(Cn1cnnn1)c1ccccc1 (stereo not given)	101% (inactive)
COc1ccc(C2C(C(=O)NCCN(C)C)c3ccccc3C(=O)N2C)cc1OC (stereo not given)	97.9% (inactive)
Cc1cc(C)n2nc(SCC(=O)Nc3ccc(F)cc3)nc2n1	98.5% (inactive)
COc1ccc2c(c1)CC(C1(O)C(=O)N(C)c3ccccc31)C2=O (stereo not given)	93.3% (inactive)
CCOc1cccc(C(=O)Nc2nnc(-c3ccco3)s2)c1	104% (inactive)
Cc1ccc(Cn2nnc3c(=O)n(CC(=O)c4ccccc4)cnc32)cc1	91.5% (inactive)
Cc1ccc(C(c2sc3ncnn3c2O)N2CCCCC2)cc1 (stereo not given)	101% (inactive)
Cn1cnnc1SCC(=O)c1ccc2c(c1)CCCC2	96.6% (inactive)
CCOC(=O)C1C(=O)NC(SC)=C(C#N)C1c1ccccc1F (stereo not given)	95.5% (inactive)
CCOC(=O)c1ccc(Nc2ccc(-c3ccc(OC)c(OC)c3)nn2)cc1	77.2% (inactive)
CCOC(=O)c1ccc2c(c1)NC(=O)C(N1CCN(c3ccc(OC)cc3)CC1)S2 (stereo not given)	51.8% (inactive)
Nc1ccc2nc(-c3ccc(Cl)cc3)[nH]c2c1	75.3% (inactive)
CCOC(=O)c1c(N=CN(C)C)c(C#N)n2c1CCC2	93.2% (inactive)

SMILES	viability
Cc1ccc(C(=O)Nc2ccc(S(=O)(=O)N3CCN(C)CC3)cc2)o1	103% (inactive)
CC(=O)c1cccc(NC(=O)c2cc3ccccn3n2)c1	95.8% (inactive)
Cc1cc(Nc2ccc(F)cc2C)n2nc(C)nc2n1	98.7% (inactive)
CCSC1=C(C#N)C(c2ccccc2C)CC(=O)N1 (stereo not given)	87.7% (inactive)
CCOc1ccc(NC(=O)Nc2ccc3c(c2)N(C)C(=O)CS3)cc1	89.1% (inactive)
CCN(CC)C(=O)C1CCCN(C/C=C/c2ccccc2)C1 (stereo not given)	90.9% (inactive)
N#CCCCSc1nnc(-c2ccc(Cl)cc2)n1-c1ccccc1	93% (inactive)
CCCC(=O)NCCc1cc2ccc(C)c(C)c2[nH]c1=O	97.6% (inactive)
Cc1ccc(-c2ccc(CCC(=O)O)n2C(C)C)cc1	101% (inactive)
COc1ccc(S(=O)(=O)N2Cc3ccccc3CC2C(=O)O)cc1OC (stereo not given)	96.1% (inactive)
Cc1ccc(-c2csc(N3CCC(C(N)=O)(N4CCCCC4)CC3)n2)cc1	75% (inactive)
Clc1ccc(NCn2cncn2)nc1	93.5% (inactive)
O=C(CN1CCCCC1)Nc1nnc(-c2ccccc2)s1	98.5% (inactive)
CCOC(=O)N1CCN(CC(=O)c2ccc3c(c2)CCN3C(C)=O)CC1	96.6% (inactive)
CN(C)S(=O)(=O)c1ccc(C(=O)Nc2ccc(Cl)cc2)cc1	88.8% (inactive)
CCOc1ccc(N(CC(=O)Nc2ccc3c(c2)OCCO3)S(=O)(=O)c2c(C)noc2C)cc1	87% (inactive)
CCOC(=O)c1c(C2CCN(C(=O)OCC)CC2)nc2ccccn12	88.7% (inactive)
Nc1nc2c(c3c1c(=O)oc1ccccc13)CCCCC2	96.2% (inactive)
O=C1CN(C(=O)c2ccc(Br)o2)C(c2ccccc2)c2cc(F)ccc2N1 (stereo not given)	78.7% (inactive)
Cc1cc(=O)c2c(C)nn(-c3ccccc3)c2[nH]1	92.3% (inactive)
